Compounds with a hit are over-represented: about 1.9% of the library has one in this group of screens.
dFosB act: enhances mouse delta FosB homodimer DNA binding. activation, % at 25 µM. purified delta FosB, TAMRA-CDK5 oligo fluorescence polarization; percent of positive-control signal above neutral wells. AID 493131. actives 0.99% (n = 340,000). P13346;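 active means mean activation above about 17%, with every replicate also reaching it, limit read from the data, passing the limit was not always enough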
Efa HMGR inh: E. faecalis class II HMG-CoA reductase inhibition. AID 1066. inhibition, % at 10 µM. actives 0.41% (n = 190,000). purified E. faecalis HMGR, NADPH absorbance 340 nm kinetic;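 active means inhibition above a set limit, the median over all tested compounds plus 3 SD, cut at about 9.5% in these data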;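 further: enzyme runs in reverse so mevalonate oxidation gives rising NADPH absorbance; 0% = complete reaction with DMSO and 100% = background rate lacking mevalonate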
14-3-3 Bad PPI: disrupts binding of bovine 14-3-3 zeta to phospho-Bad peptide; TR-FRET 14-3-3zeta/Dy647-pBad peptide displacement, 1 h; inhibition, % at 21.7 µM; actives 0.71% (n = 220,000); AID 781;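 active means inhibition above about 70%, limit read from the data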;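 further: 0% = full 14-3-3 plus peptide FRET controls and 100% = background without 14-3-3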
Target sequence (P63103 whole entry, looked up): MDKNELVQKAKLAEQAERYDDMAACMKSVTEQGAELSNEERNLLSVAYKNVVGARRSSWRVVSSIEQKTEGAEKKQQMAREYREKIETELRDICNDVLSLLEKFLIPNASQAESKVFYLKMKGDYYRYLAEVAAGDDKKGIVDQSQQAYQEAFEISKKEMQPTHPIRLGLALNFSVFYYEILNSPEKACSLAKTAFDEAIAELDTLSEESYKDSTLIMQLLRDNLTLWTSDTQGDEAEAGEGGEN
NCF1 inh: blocks human p47phox regulatory protein of NADPH oxidases; P14598; p47phox/p22phox peptide binding, fluorescence polarization, 2 h; inhibition, % at 24.7 µM; actives 0.53% (n = 220,000); AID 1274;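 active means inhibition above about 30%, limit read from the data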;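 further: 0% = p47phox with labelled peptide and 100% = labelled peptide alone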
An asterisk follows results filed as active; . = no result shown; [ ] = remark or other dose.

SMILES | dFosB act | Efa HMGR inh | 14-3-3 Bad PPI | NCF1 inh
O=c1oc2ccccc2cc1-c1nc(-c2cccs2)cs1 | 0.7 | -1.2 | -5.7 | 51.8*
CNc1nc(-c2ccccc2)nc(-c2ccc(OC)cc2)c1C#N | 6.4 | 12.7* | -3.1 | 1.1
Nc1nc(Nc2ccccc2F)nc(NCCO)c1[N+](=O)[O-] | . | . | 1.3 | -20.8
O=C(CN1CCc2ccccc2C1)Nc1cc(S(=O)(=O)N2CCOCC2)ccc1N1CCCC1 | 5.5 | -1.8 | 9.9 | -14.7
CCn1c(Cc2c(C)[nH]c3ccccc23)nnc1SCC(=O)NCc1ccco1 | -4.2 | -2.6 | -12.2 | -1.9
Cc1cc(N)c2cc(NC(=O)/C=C/c3ccccc3Cl)ccc2n1 | -412.9 | . | 19.6 | 97.3*
Cc1[nH]c2ccc(-c3nnc(SCC(=O)c4ccc(F)cc4)o3)cc2c1C | -3.4 | 0.3 | 11.6 | 7.0
COc1cc(CNc2ccccc2SC)ccc1O | -10.0 | -3.4 | 76.9* | -1.5
O=C(Nc1cccc(Cl)c1)Nc1nc(-c2ccccc2)cs1 | -0.2 | -4.0 | -13.2 | -3.1
CCOC(=O)c1c(CN(C)C)n(-c2ccccc2)c2cc(Br)c(OC)cc12 | -14.7 | 0.1 | 3.2 | -15.2
CCCNC(=O)[C@@H]1CCCN1C(=O)[C@@H]1Cc2ccccc2CN1 | 4.9 | . | . | .
CC(O)CNCCNCc1c(OCc2ccccc2)ccc2ccccc12 (stereo not drawn) | 5.3 | -2.9 | 77.0* | 10.6
COc1cc(C(=O)NCc2nnc(SCC(=O)Nc3nccs3)o2)cc(OC)c1OC | -2.4 | 1.3 | -7.5 | -4.7
CCc1nc2sc3ccccc3c(=O)c2c(=O)n1Cc1ccco1 | -23.7 | 0.3 | 8.4 | -36.6
Cn1c(=O)c2cc(S(=O)(=O)Nc3ccc4c(c3)OCO4)ccc2n(C)c1=O | -8.3 | -2.2 | -28.0 | 65.1*
Cc1ccccc1Cn1c2ccccc2c2cnn(CC(=O)NCc3ccccn3)c(=O)c21 | 6.8 | . | . | .
Cc1nn(Cc2ccccc2)c(C)c1NC(=O)CSc1nc(C2CC2)nc2c1cnn2-c1ccccc1 | 1.5 | 0.1 | 41.4 | 0.2
COc1ccc(CNC(=O)c2ccc(N3CCC4(CC3)CC(c3ccc(Cl)cc3)=NO4)c([N+](=O)[O-])c2)cc1 | -4.0 | . | . | .
CCCS(=O)(=O)N1CCN(CCN2C(=O)c3cccc4cccc(c34)C2=O)CC1 | 3.4 | -2.4 | 0.2 | 3.0
COc1cc(CO)c(Br)cc1OCC(N)=O | 1.7 | -0.7 | 81.9* | -2.6
OCCN1CCN(c2nc(NCc3ccco3)c3ccccc3n2)CC1 | 7.4 | -5.3 | 32.7 | -3.3
CCCCOc1nc2ccccc2nc1C(C#N)S(=O)(=O)c1ccccc1 (stereo not drawn) | 5.8 | -1.6 | 72.1* | -13.8
Cc1ccc2c(=O)cc(C(=O)NCCc3ccc(S(N)(=O)=O)cc3)oc2c1 | -2.5 | . | . | .
CN(C)c1ccc(/C=C(\C#N)C(=O)c2ccccc2)cc1 | -8.5 | . | -13.5 | 51.7*
O=c1[nH]c2ccc(S(=O)(=O)Nc3ccc(-c4nnc5n4CCCCC5)cc3)cc2o1 | -0.5 | -0.6 | -1.7 | 55.9*
SMILES | dFosB act | Efa HMGR inh | 14-3-3 Bad PPI | NCF1 inh
O=C(Nc1ccccc1C(=O)NCc1ccc(Cl)cc1)c1ccco1 | -5.4 | -0.2 | 34.1 | 31.1*
CCOC(=O)Cn1c(=NC(=O)CSC(C)=O)sc2ccccc21 | -10.0 | -3.2 | -7.8 | -1.1
O=C(N=Nc1c(O)[nH]c2ccccc12)c1cc(-c2cccs2)[nH]n1 | 70.7* | . | 49.6 | -16.0
CC1(C)Cc2c(ccc3ccccc23)/C(=C/C(=O)N2CCCCC2)N1 | -3.2 | -8.4 | 70.8* | -22.5
CCC(C)(C)n1nnnc1C(c1cc2ccc(C)cc2[nH]c1=O)N(Cc1cccnc1)Cc1ccco1 (stereo not drawn) | -7.1 | 1.8 | 4.8 | -32.2
CCOC(=O)COc1cc(-n2c(=S)[nH]c3cc(OC)c(OC)cc3c2=O)c(Cl)cc1Cl | 3.4 | -3.6 | -13.0 | 37.4*
COc1ccc(C2NCCc3c2[nH]c2ccccc32)cc1CN1CCc2cc(OC)c(OC)cc2C1C (stereo not drawn) | 63.3* | . | 40.8 | -5.6
Cc1ccc(CNCC2CCCO2)s1 (stereo not drawn) | -1.0 | -2.1 | 90.2* | 1.2
CCc1nc(N2CCN(C(=O)c3ccco3)CC2)c2oc3ccccc3c2n1 | -26.7 | -3.4 | 77.3* | 11.2
COc1ccc(OC)c(Nc2ncnc3ccccc23)c1 | -5.3 | -2.2 | 52.5 | -5.3
Cc1ccc(NC(=O)CN(C)S(=O)(=O)c2ccc3c(c2)n(C)c(=O)c(=O)n3C)cc1 | 13.1 | . | . | .
COc1ccc(C(=O)Nc2cc(OC)c(NC(=O)c3ccco3)cc2OC)cc1 | -18.1 | -3.9 | -12.7 | 63.4*
O=C(CNC(=O)c1ccc2c(c1)OCCO2)N=Nc1c(O)[nH]c2ccccc12 | 24.2* | . | . | .
